Screening results: PubChem BioAssay, National Center for Advancing Translational Sciences (NCATS)
Pf growth 96h: inhibits malaria parasite growth, 96 h. P. falciparum luciferase reporter growth, 96 h. actives 6.9% (n = 320,000). AID 504834. Potency, µM (series often up to 28.7 µM), for the others: at the top dose activity change, negative = inhibition, hits mostly inhibitors; also: % is scaled to controls: 0 for no effect and ±100 for the full control effect
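Parasite growth measured via integrated firefly luciferase reporter in P. falciparum. Infected erythrocytes at 2% hematocrit, 0.05% parasitemia final were treated 96 hours at 37 C under 5% CO2, and luminescence was read.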
AmpC inh no detg: inhibitors of E. coli AmpC beta-lactamase without detergent | AmpC nitrocefin hydrolysis, absorbance 480 nm, 0.0001% Triton | Potency, µM (doses to about 57.1 µM), for inactives: at the highest dose activity change, negative = inhibition, actives largely listed as inhibitors | P00811 | actives 0.52% (n = 330,000);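 also: plate controls were no compound for no effect and no enzyme for full effect; nearly all actives have a fitted effect of over 20% in size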
Target sequence (P00811 whole entry, looked up): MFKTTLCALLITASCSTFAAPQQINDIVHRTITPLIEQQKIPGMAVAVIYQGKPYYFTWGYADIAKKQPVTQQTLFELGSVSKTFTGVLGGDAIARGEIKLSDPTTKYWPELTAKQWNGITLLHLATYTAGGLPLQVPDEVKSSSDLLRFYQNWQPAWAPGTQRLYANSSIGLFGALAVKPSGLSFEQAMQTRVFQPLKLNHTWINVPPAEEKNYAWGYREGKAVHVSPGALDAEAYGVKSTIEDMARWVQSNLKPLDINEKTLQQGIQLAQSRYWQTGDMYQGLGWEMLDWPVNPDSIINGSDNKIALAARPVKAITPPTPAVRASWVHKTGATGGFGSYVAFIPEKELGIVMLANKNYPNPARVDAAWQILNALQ
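20 mM phosphate pH 7.0 + 0.01% (detergent screen) or 0.0001% Triton X-100; 5.3 nM AmpC reagent; cpd preinc 15 min RT; nitrocefin (800 uM stock) to start; A480 q20 s × 4 min; Activity was normalised to no-enzyme and no-compound control wells.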
SARS PLP yeast: inhibitors of SARS-CoV papain-like protease in yeast; S. cerevisiae expressing SARS-CoV PLpro, growth rescue; Potency, µM (series often up to 32.9 µM), inactives show at the highest dose activity, positive = growth rescue, usual class: activators; actives 0.19% (n = 330,000); calls by dose curve; also: 0% is about no effect; nearly all actives have a fitted effect of over 55% in size
Pf growth 48h: inhibits P. falciparum growth in the first generation, 48 h; actives 5.9% (n = 310,000); P. falciparum luciferase growth in erythrocytes, 48 h; Potency, µM (top dose mostly 28.7 µM), inactives show at the top dose activity change, negative = inhibition, hits mostly inhibitors; also: % is scaled to controls: 0 for no effect and ±100 for the full control effect
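Growth was read as firefly luciferase luminescence after a 48 h, 37 C, 5% CO2 exposure of compounds to reporter-bearing P. falciparum cultures (0.1% parasitemia, 2% hematocrit final) in Albumax-supplemented RPMI 1640.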
AmpC inh detg: inhibitors of E. coli AmpC beta-lactamase with detergent; P00811; AmpC hydrolysis of nitrocefin, absorbance 480 nm, 0.01% Triton; Potency, µM (doses to about 114 µM), for the others: at the top dose activity change, negative = inhibition, hits mostly inhibitors; actives 0.041% (n = 370,000); AID 485294;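 also: 0% = no-compound wells and -100% = no-enzyme wells; nearly all actives have a fitted effect of over 25% in size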
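AmpC (5.3 nM in the dispensed reagent) in 20 mM phosphate pH 7.0 with 0.01% (detergent screen) or 0.0001% Triton X-100 was preincubated with compounds for 15 min at room temperature. Nitrocefin was then added from an 800 uM solution, and hydrolysis was followed at 480 nm.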
Sm TGR inh: S. mansoni TGR enzyme inhibition | Q962Y6 | purified TGR, DTNB reduction, TNB absorbance 405 nm | Potency, µM (series often up to 114 µM), without a hit: top-dose activity change, negative = inhibition, most hits filed as inhibitors | actives 3% (n = 360,000); also: % is scaled to controls: 0 for no effect and ±100 for the full control effect; nearly all actives have a fitted effect of over 60% in size
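TGR 20 nM + NADPH 100 uM (dispensed conc.), cpd preinc 15 min RT; start with NADPH (500 uM addition) then DTNB (15 mM addition). Kinetic TNB absorbance, 405 nm filter. Four-parameter Hill fit across titration.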
Active calls of the source: *; u = inconclusive; x = no result given; ! = repeats disagree; [ ] = another dose, or the depositor's remark. This is a sample that favours compounds with a hit; in the whole collection about 12% have one here. Unless noted, calls follow the shape of the dose curve; as a rule, active = well fitted curve in the direction sought with a large enough effect; inconclusive = small, poorly fitted or top-dose-only effect, or another doubt; inactive = no such curve, though single readings can be large; an effect the other way counts as inactive or inconclusive. Potency is read from the fitted curve at half-maximal effect.

SMILES | Pf growth 96h | AmpC inh no detg | SARS PLP yeast | Pf growth 48h | AmpC inh detg | Sm TGR inh
CC(C)(C)C(=O)NCCCc1nc2ccccc2n1CCCOc1ccc(Cl)cc1 | 30.2% | 196.8% | 3.4% | u | -1.3% | -15.6%
CCCC(c1nnnn1Cc1cccs1)N1CCN(c2nc3ccccc3s2)CC1 (stereo not drawn) | -7.7% | -13.4% | 4.3% | x | 3.1% | 10.0%[11.4 µM]
CCCCOc1ccc(CNC(=S)N/N=C/c2ccc(OC)c(OC)c2)cc1 | 4.65µM* | -20.3% | u | x | -11.0% | -12.8%
Cc1ccc(NC(=O)c2cc(S(=O)(=O)N(C)C)ccc2N2CCCC2)cc1S(=O)(=O)N(C)C | 10.4µM* | u | -0.3% | u | u | -4.2%
COCCCN1C(=O)c2ccc(C(=O)Nc3ccccc3OC)cc2C1=O | 4.65µM* | -14.4% | -5.0% | 21.4% | -6.7% | 9.6%
O=C(O)/C=C/C(=O)c1c(-c2ccccc2)[nH]c2ccccc12 | 4.15µM* | -36.5% | 0.3% | 6.57µM* | -7.5% | 25.1µM*
COc1ccc(Cn2c(C(=O)O)c(CNCCc3ccco3)c3ccc(OC)cc32)cc1 | x | x | x | x | 5.7% | 44.7µM*
COC(=O)C1=C(c2ccc(-c3ccccc3)c(F)c2)C[C@@H]2CC[C@H]1N2C(=O)NCCOc1ccc(OC)cc1 | u | 14.8% | 2.4% | 7.38µM* | 1.1% | -6.3%
CCN(CC)CCNC(=O)c1ccc2c(=O)n3nc(Nc4cccc(Cl)c4C)sc3nc2c1 | x | x | x | x | 5.6% | -7.5%
COc1ccc2nc(Sc3c([N+](=O)[O-])nc(C)n3Cc3ccccc3)[nH]c2c1 | u | -37.0% | 1.3% | 22.5% | u | -54.3%
COc1ccc(CCn2c(C3CCCCC3)nc3c(c(=O)c4ccccc4n3C)c2=O)cc1 | u | -38.6% | 4.6% | u | 3.3% | 13.2%
CN(Cc1ccccn1)C(=O)CC1C(=O)NCCN1Cc1cccc(Oc2ccccc2)c1 (stereo not drawn) | u | 121.0% | 0.0% | -20.6% | -5.2% | 50.1µM*
CCN(CC)c1ncnc2c1sc1nc(N3CCOCC3)c3c(c12)CCC3 | u | -13.2% | -8.7% | u | -0.6% | 6.5%
Cc1c(C=O)c2cc(OCc3ccccc3)ccc2n1C | u | 32.1% | -0.9% | 10.0% | u | 1.6%
COc1ccc(NC(=O)CN(C)C(=O)CCCc2c[nH]c3ccccc23)cc1 | 10.4µM* | 5.4% | -0.4% | u | -1.9% | -2.3%
COc1cccc(OCCNc2cc(N3CCOCC3)ccc2[N+](=O)[O-])c1 | 0.415µM* | -22.2% | -20.1% | 14.6% | -3.6% | -5.0%
CCN(C1CCCCC1)S(=O)(=O)c1ccc(-n2cnnn2)c(C)c1 | -26.0% | 13.3% | -0.4% | -0.4% | -9.7% | 5.0%
O=C(CN1CCOCC1)Nc1nc(-c2ccccc2Cl)cs1 | 0.1% | 31.4% | -1.1% | -9.0% | 0.8% | -0.8%
O=C(NNC(=O)c1cc(F)c(F)cc1Cl)c1ccc(NS(=O)(=O)c2cccs2)cc1 | 13.2% | -25.7% | -2.6% | 5.4% | 3.5% | -11.4%
Cc1ccc2occ(CC(=O)Nc3c(C(=O)Nc4ccc(Cl)cc4)oc4ccccc34)c2c1 | x | x | x | x | 3.6% | 2.7%
COc1ccc(S(=O)(=O)N2CCN(C)CC2)cc1 | u | -11.9% | 0.7% | 24.7% | -4.4% | 4.4%
CCCCOc1ccc(NC2=NC3(CCCC3)N=C(N)N2)cc1 | u | -48.1% | 1.1% | 1.17µM* | -7.4% | -15.8%
CCOc1ccc(-c2cc(-c3nc(-c4cc(OC)c(OC)c(OC)c4)no3)[nH]n2)cc1Cl | x | x | x | x | 3.7% | 1.4%
CC(Oc1ccc2c(-c3ccccc3)cc(=O)oc2c1)C(=O)O (stereo not drawn) | 35.2% | -10.0% | u | 31.0% | u | u
CN(C(=O)CSc1nc2ccc([N+](=O)[O-])cc2s1)C1CCS(=O)(=O)C1 (stereo not drawn) | 9.28µM* | -7.0% | -0.9% | u | -4.7% | u
SMILES | Pf growth 96h | AmpC inh no detg | SARS PLP yeast | Pf growth 48h | AmpC inh detg | Sm TGR inh
Cc1cc(C)c2cccc(NC(=S)NC(=O)c3ccccc3)c2n1 | 1.85µM* | -27.3% | u | 10.4µM* | -0.8% | -2.3%
CCN(Cc1ccccc1)C(=O)Cn1c(=O)n(-c2ccc(Cl)cc2)c(=O)c2c(C)c(C)sc21 | x | x | x | x | 6.4% | 2.1%
O=C(CCC(=O)NC1CCCCC1)Nc1cccnc1 | 0.0% | -16.9% | -0.3% | -5.8% | -14.5% | 0.3%
CN(C)c1ccc(C2Nc3cccc4cccc(c34)N2)cc1 | 3.7µM* | -39.6% | -0.2% | x | -7.0% | 31.6µM*
Cc1cc(C(=O)COC(=O)c2ccc(O)cc2)c(C)n1CC1COc2ccccc2O1 (stereo not drawn) | 13.1µM* | -39.4% | -7.4% | u | -20.2% | 2.9%
COC(=O)C1(Cc2ccccc2)NC(c2ccccc2C)C2C(=O)N(c3ccc4c(c3)OCO4)C(=O)C21 (stereo not drawn) | 22.7% | 13.8% | 12.7% | 11.7µM* | -5.8% | -17.1%
CCOCCCNC(=O)C(NC(=O)CNC(C)=O)c1ccc(C)cc1 (stereo not drawn) | 9.28µM* | -8.9% | 1.8% | 6.9% | -3.7% | -8.9%
CCN1C(=O)C(CC(=O)Nc2c(C)cccc2C)Nc2cc(S(=O)(=O)N(C)C)ccc21 (stereo not drawn) | 45.5%[5.75 µM] | 10.4% | -0.4% | u | -11.8% | -17.4%
CCOC(=O)c1sc(-c2ccccc2)cc1NC(=O)Nc1ccccc1 | u | -27.8% | -44.0% | 0.0% | u | -10.7%
CCOCCc1nn2c(=O)cc(COC(=O)c3ccccc3NC(=O)c3ccc(C)cc3)nc2s1 | x | x | x | x | -12.7% | -1.3%
COC(=O)c1ccc(C2Nc3c(C)cc(C)cc3C3C=CCC32)cc1 (stereo not drawn) | x | x | x | x | -6.2% | 1.12µM*
CCCCOC(=O)Nc1ccc(C(=O)OC)cc1 | -2.7% | -11.6% | -5.7% | 66.1% | u | -27.8%
Cc1cc(C(F)(F)F)nc(SCc2ccc(C(=O)O)o2)n1 | 57.5% | -30.1% | 4.5% | 23.7% | -9.4% | 14.1µM*
Cc1nn(-c2ccccc2)c2c1C(c1cccnc1)N1C=C(S(=O)(=O)N3CCCCC3)C=CC1=N2 (stereo not drawn) | 52.7% | 134.7% | -8.0% | 1.85µM* | -12.5% | 0.0%
NC(=O)C1CCN(C2CC(=O)N(c3cccc(F)c3)C2=O)CC1 (stereo not drawn) | x | -28.0% | -25.0% | 2.2% | u | 35.5µM*
